{"source": "PubChem BioAssay (NCI)", "note": "About 83,000 compounds went through this panel and 20% of them were active in at least one assay; those are over-represented in the sample as a whole.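 Cell lines were cultured in 96-well plates, exposed to a single compound concentration, and assessed for percent growth 48 hours later.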 The source made the active and inactive calls. Rule for the calls: active = growth percent below 10; inactive = the rest."}
{"tested_on": "HL-60(TB) leukemia", "experiment": "NCI-60 one-dose screen, 48 h (100 = growth as untreated, 0 = no growth, -100 = all killed)", "details": "10 µM unless noted"}
{"smiles": "CC(=O)Nc1ccc(S(=O)(=O)Nc2ccc(-c3ccc4c(c3)NC(=O)/C4=C\\c3ccc[nH]3)cc2)cc1", "growth": "84.2% (inactive)"}
{"smiles": "CC1CCCCN1CCCNC(=O)N/C(N)=N/c1nc2ccccc2s1", "note": "(centres undefined)", "growth": "19.5% (inactive)"}
{"smiles": "CCCCSc1nc(NCCc2c[nH]c3ccccc23)c(C#N)c(-c2ccccc2)n1", "growth": "45.8% (inactive)"}
{"smiles": "O=C(Nc1ccc(I)cc1F)c1cc(-c2ccc(F)cc2F)ccc1O", "growth": "-30.4% (active)"}
{"smiles": "COC[C@@H](CC(C)C)N=C1NC(=O)/C(=C/c2ccc3ncoc3c2)N1", "growth": "1.03% (active)"}
{"smiles": "NS(=O)(=O)c1cccc(Nc2nc(SCC(=O)c3ccc(F)cc3)nc3ccccc23)c1", "growth": "6.93% (active)"}
{"smiles": "COc1ccc(-c2nc3cc(C)ccc3n2CC(=O)N=Nc2c(O)[nH]c3ccc(Br)cc23)cc1", "growth": "39.4% (inactive)"}
{"smiles": "NC(=S)Nc1cccc(NC(N)=S)c1", "growth": "99.1% (inactive)"}
{"smiles": "CCn1c(SCC(=O)Nc2ccc(-c3nc4ccccc4[nH]3)cc2)nc2ccccc2c1=O", "growth": "0.454% (active)"}
{"smiles": "COc1ccc(-c2cc(C(=O)N=Nc3c(O)[nH]c4ccc(F)cc34)c3ccccc3n2)cc1", "growth": "51.6% (inactive)"}
{"smiles": "COc1c(B(O)O)cccc1-c1nc2ccc3cn[nH]c3c2c2c1CCCC2", "growth": "47.6% (inactive)"}
{"smiles": "N/C(=N\\c1nc2ccccc2s1)NC(=O)Nc1ccc(Cl)cc1Cl", "growth": "-66% (active)"}
{"smiles": "CN(CCO)c1oc(-c2ccccc2)nc1[P+](c1ccccc1)(c1ccccc1)c1ccccc1", "growth": "-33.1% (active)"}
{"smiles": "Cn1cc(-c2nc(N)nnc2-c2c[nH]c3ccc(Br)cc23)c2cccnc21", "growth": "5.1% (active)"}
